Test results as given in PubChem BioAssay (EPA / NIEHS).
Results filed as inconclusive are left out. Active and inactive are the calls of the source. Rule for the calls, unless noted: active = hit-call score of the fitted dose curve at least 0.9, where 1 is the maximum; inactive = score below 0.9.

Assays:
[1] = biological target: Oxysterols receptor LXR-beta (Homo sapiens) (UniProt P55055); test: ATG_LXRb_TRANS: Attagene TRANS-FACTORIAL HepG2 Assay for human Liver X Receptor beta (LXRb) (AID 2282981; active = hit-call score of the fitted dose curve at least 0.9, where 1 is the maximum); details: HepG2 Attagene TRANS GAL4-LXRb reporter, mRNA
Chain of Oxysterols receptor LXR-beta (Homo sapiens) (P55055 whole entry, looked up, the tested form may be a part): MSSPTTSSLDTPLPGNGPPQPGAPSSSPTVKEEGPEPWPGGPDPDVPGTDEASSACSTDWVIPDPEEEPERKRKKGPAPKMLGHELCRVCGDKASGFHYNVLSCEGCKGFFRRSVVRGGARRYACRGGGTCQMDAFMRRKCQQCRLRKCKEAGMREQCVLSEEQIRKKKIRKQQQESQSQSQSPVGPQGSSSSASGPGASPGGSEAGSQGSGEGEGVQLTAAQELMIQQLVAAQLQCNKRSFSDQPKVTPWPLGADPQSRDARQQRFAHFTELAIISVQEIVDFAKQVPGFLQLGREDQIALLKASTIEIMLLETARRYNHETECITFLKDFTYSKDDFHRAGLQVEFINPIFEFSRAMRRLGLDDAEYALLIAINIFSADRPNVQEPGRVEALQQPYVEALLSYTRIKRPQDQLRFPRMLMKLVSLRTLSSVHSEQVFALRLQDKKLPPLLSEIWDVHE
Summary of the method: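 Liver-derived HepG2 cells transfected with Gal4-responsive reporters were dosed for 24 h. Activation was scored as rise in reporter mRNA, by RT-PCR and capillary electrophoresis, above DMSO baseline.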

[2] = biological target: Hepatocyte nuclear factor 4-alpha (Homo sapiens) (UniProt P41235); test: ATG_HNF4a_TRANS: Attagene TRANS-FACTORIAL HepG2 Assay for human Hepatocyte Nuclear Factor 4 alpha (HNF4a) (AID 2282982; active = hit-call score of the fitted dose curve at least 0.9, where 1 is the maximum); details: HepG2 HNF4a transactivation reporter, mRNA readout
Chain of Hepatocyte nuclear factor 4-alpha (Homo sapiens) (P41235 whole entry, looked up, the tested form may be a part): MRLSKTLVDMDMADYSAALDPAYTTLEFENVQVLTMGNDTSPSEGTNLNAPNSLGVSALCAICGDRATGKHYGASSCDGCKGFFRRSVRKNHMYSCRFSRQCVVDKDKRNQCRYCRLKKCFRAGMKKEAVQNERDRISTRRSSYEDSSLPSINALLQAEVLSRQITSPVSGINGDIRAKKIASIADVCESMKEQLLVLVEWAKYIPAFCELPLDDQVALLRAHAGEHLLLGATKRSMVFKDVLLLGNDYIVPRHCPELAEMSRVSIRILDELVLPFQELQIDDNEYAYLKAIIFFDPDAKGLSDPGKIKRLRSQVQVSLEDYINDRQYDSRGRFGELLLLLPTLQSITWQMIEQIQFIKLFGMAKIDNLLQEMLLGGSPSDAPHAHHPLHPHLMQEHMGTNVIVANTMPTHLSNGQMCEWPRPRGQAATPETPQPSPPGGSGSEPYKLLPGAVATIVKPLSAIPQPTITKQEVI
Summary of the method: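 Using HepG2 liver cells transfected with GAL4-UAS reporter units, chemical-induced mRNA increases were assessed after 24 hours. Fluorescent RT-PCR fragments were separated by capillary electrophoresis and compared with DMSO negative controls.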

[3] = ATG_M_32_TRANS: Attagene TRANS-FACTORIAL HepG2 Assay for M32 Transcription Factor (Internal Marker) (AID 2282984; active = hit-call score of the fitted dose curve at least 0.9, where 1 is the maximum); details: HepG2 Attagene TRANS M32 internal marker reporter
Summary of the method: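 Fluorescence-detected mRNA induction, HepG2 liver cells, 24 h after dosing. Multiple GAL4-UAS reporter units introduced by transient transfection; background-control endpoint analysed for gain of signal against DMSO.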

[4] = biological target: Transcriptional activator Myb (Homo sapiens) (UniProt P10242); test: ATG_Myb_CIS: Attagene CIS-FACTORIAL HepG2 Assay for human Myeloblastosis (Myb) Proto-Oncogene Transcription Factor (AID 2282986); details: HepG2 Attagene CIS-FACTORIAL Myb reporter transcription; actives raise or lower the signal
Chain of Transcriptional activator Myb (Homo sapiens) (P10242 whole entry, looked up): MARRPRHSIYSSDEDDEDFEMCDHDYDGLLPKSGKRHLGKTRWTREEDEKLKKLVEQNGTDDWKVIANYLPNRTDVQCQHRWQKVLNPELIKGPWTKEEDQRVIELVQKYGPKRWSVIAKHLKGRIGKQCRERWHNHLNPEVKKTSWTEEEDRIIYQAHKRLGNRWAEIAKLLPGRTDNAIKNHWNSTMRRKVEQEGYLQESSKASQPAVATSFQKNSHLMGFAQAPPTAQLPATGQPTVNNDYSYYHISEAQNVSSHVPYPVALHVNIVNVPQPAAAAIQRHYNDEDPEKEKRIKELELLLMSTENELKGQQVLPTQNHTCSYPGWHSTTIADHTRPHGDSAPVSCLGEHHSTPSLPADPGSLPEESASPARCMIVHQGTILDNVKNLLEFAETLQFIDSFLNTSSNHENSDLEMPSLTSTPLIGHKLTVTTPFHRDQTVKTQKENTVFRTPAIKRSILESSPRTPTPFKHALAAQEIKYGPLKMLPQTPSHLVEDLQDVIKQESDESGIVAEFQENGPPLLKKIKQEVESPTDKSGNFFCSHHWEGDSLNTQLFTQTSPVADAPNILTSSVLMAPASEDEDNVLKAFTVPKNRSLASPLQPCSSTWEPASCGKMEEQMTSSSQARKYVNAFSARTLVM
Summary of the method: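 Fluorescence signals from capillary electrophoresis of RT-PCR-amplified reporter cDNA give the read-out. Cells: HepG2 transfected with multiple cis-regulated reporter units. Exposure lasts 24 hours; DMSO defines baseline for gain or loss of signal.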

[5] = biological target: Nuclear respiratory factor 1 (Homo sapiens) (UniProt Q16656); test: ATG_NRF1_CIS: Attagene CIS-FACTORIAL HepG2 Assay for human Nuclear Respiratory Factor 1 (NRF1) Orphan Gene (AID 2282987); details: HepG2 NRF1 cis-element reporter, Attagene multiplex; actives raise or lower the signal
Chain of Nuclear respiratory factor 1 (Homo sapiens) (Q16656 whole entry, looked up): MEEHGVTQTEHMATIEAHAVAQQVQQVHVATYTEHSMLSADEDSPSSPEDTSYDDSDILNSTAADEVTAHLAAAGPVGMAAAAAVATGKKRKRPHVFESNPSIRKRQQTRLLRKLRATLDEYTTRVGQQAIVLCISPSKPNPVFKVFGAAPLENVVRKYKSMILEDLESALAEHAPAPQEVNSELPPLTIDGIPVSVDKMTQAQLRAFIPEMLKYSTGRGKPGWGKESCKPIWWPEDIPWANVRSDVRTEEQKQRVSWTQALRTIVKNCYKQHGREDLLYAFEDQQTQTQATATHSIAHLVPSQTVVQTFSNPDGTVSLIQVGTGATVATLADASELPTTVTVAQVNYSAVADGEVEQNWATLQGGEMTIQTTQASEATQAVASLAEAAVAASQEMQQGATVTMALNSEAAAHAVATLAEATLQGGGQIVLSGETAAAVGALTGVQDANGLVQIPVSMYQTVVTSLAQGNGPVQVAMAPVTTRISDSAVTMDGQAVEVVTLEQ
Summary of the method: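 Transcriptional reporter readout, one component of a 52-endpoint multiplexed HepG2 panel. Exposure 24 h; mRNA detected via RT-PCR and fluorescent capillary electrophoresis; fitting in both directions against DMSO.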

[6] = ATG_NFI_CIS: Attagene CIS-FACTORIAL HepG2 Assay for human Nuclear Factor I (NFI) (AID 2282989); details: HepG2 cis-regulatory reporter, NFI response element transcription; actives raise or lower the signal
Summary of the method: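 Reporter transcripts were measured by RT-PCR with fluorescent primer extension and capillary electrophoresis 24 h post-treatment. HepG2 cells carried transiently transfected cis-regulated reporter constructs reporting endogenous factor activity; gain or loss fitted against DMSO baseline.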

[7] = biological target: Myc proto-oncogene protein (Homo sapiens) (UniProt P01106); test: ATG_Myc_CIS: Attagene CIS-FACTORIAL HepG2 Assay for human Myelocytomatosis (Myc) Proto-Oncogene Transcription Factor (AID 2282990); details: HepG2, Attagene cis-reporter transcription factor activity; actives raise or lower the signal
Chain of Myc proto-oncogene protein (Homo sapiens) (P01106 whole entry, looked up): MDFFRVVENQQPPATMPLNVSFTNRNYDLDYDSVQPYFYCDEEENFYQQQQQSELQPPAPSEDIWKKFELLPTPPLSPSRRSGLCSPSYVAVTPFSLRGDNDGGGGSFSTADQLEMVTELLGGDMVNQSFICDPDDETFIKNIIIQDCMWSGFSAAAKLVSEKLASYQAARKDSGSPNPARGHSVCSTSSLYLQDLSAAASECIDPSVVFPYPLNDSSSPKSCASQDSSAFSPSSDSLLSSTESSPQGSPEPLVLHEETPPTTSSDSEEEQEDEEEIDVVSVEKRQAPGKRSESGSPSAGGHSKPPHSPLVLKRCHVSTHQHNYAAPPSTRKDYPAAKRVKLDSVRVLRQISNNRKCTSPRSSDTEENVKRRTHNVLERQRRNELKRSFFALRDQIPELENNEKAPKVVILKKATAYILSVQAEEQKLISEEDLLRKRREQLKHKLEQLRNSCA
Summary of the method: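 HepG2 cells transiently transfected with multiple cis-promoter-driven reporter transcription units, so endogenous TF activity is read. After 24 h compound exposure, reporter mRNA was quantified by RT-PCR, 6-FAM labelling, HpaI digestion and capillary electrophoresis; bidirectional fit versus DMSO.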

[8] = ATG_M_06_TRANS: Attagene TRANS-FACTORIAL HepG2 Assay for M06 Transcription Factor (Internal Marker) (AID 2282983; active = hit-call score of the fitted dose curve at least 0.9, where 1 is the maximum;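 note: reporter transcript level by RT-PCR then capillary electrophoresis fluorescence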); details: HepG2 Attagene TRANS M06 internal marker reporter
Summary of the method: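 Background-control reporter readout: after 24 h chemical exposure of transiently transfected HepG2 (GAL4-UAS reporter units), mRNA quantified by RT-PCR with fluorescent labeling and capillary electrophoresis. Gain-of-signal fitting against DMSO baseline.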

[9] = biological target: Nuclear receptor subfamily 4 group A member 2 (Homo sapiens) (UniProt P43354); test: ATG_NURR1_TRANS: Attagene TRANS-FACTORIAL HepG2 Assay for human Nuclear Receptor Related Protein 1 (NURR1) (AID 2282985; active = hit-call score of the fitted dose curve at least 0.9, where 1 is the maximum); details: HepG2 Attagene TRANS reporter, mRNA readout
Chain of Nuclear receptor subfamily 4 group A member 2 (Homo sapiens) (P43354 whole entry, looked up, the tested form may be a part): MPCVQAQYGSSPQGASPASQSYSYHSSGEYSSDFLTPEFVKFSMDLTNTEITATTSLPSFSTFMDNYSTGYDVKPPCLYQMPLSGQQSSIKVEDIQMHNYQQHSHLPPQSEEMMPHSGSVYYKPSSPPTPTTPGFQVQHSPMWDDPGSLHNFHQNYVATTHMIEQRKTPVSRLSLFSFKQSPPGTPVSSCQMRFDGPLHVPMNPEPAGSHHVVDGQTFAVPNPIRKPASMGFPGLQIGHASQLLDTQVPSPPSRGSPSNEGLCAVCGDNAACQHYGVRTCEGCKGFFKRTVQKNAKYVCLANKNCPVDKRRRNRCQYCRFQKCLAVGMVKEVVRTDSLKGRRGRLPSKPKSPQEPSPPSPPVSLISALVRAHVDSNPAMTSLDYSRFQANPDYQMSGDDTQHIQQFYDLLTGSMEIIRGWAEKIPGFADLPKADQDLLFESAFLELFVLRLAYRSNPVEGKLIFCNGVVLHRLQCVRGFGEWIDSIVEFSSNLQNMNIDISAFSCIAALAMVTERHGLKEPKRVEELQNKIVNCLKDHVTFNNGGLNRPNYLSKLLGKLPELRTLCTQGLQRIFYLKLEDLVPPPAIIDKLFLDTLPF
Summary of the method: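 Chimeric NR-Gal4 proteins were expressed in human HepG2 cells bearing GAL4-UAS reporter units, and induced reporter mRNA was quantified 24 h post-dosing by RT-PCR and capillary electrophoresis.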

Measured: AC50

CC1CCC(C(=O)O)CC1 (stereo not given)
inactive: [1] | [2] | [3] | [4] | [5] | [6] | [7]

COC1=CC(=O)C[C@@H](C)[C@]12Oc1c(Cl)c(OC)cc(OC)c1C2=O
inactive: [1] | [2] | [3] | [4] | [5] | [6] | [7]

C=CC(F)(F)C(F)(F)C(F)(F)C(F)(F)F
inactive: [1] | [2] | [8] | [4] | [5] | [6] | [7]

C=CC(=O)OCCC(F)(F)C(F)(F)C(F)(F)C(F)(F)C(F)(F)C(F)(F)C(F)(F)C(F)(F)F
inactive: [1] | [2] | [3] | [9] | [4] | [5] | [6] | [7]

NNC(=O)CCCCC(=O)NN
inactive: [1] | [2] | [3] | [4] | [5] | [6] | [7]

CCCCCCCCCCCCCC[n+]1ccccc1
active: [1] 53.6 µM | [2] 100 µM | [3] 47 µM
inactive: [4] | [5] | [6] | [7]

CCO[Si](C)(C)OCC
inactive: [1] | [2] | [3] | [9] | [4] | [5] | [6] | [7]

Oc1c(Cl)cc(Cl)cc1Sc1cc(Cl)cc(Cl)c1O
inactive: [1] | [2] | [8] | [4] | [5] | [6] | [7]

O=C1c2ccc(O)c(O)c2C(=O)c2c(O)ccc(O)c21
inactive: [1] | [2] | [8] | [9] | [4] | [5] | [6] | [7]

O=C(Nc1cccc([N+](=O)[O-])c1)c1cc2ccccc2cc1O
inactive: [1] | [2] | [9] | [4] | [5] | [7]

OCCN1CN(CCO)CN(CCO)C1
inactive: [1] | [2] | [3] | [4] | [5] | [7]

C=CC(=O)OCCN(CC)CC
inactive: [1] | [2] | [3] | [9] | [4] | [5] | [7]
active: [6] 27.4 µM

CCCCN(C)C
inactive: [1] | [2] | [8] | [9] | [4] | [5] | [6] | [7]

CC(O)COc1ccccc1 (stereo not given)
active: [1] 26.1 µM
inactive: [2] | [3] | [4] | [5] | [6] | [7]

Oc1ccc(Cc2ccccc2O)cc1
inactive: [1] | [2] | [3] | [9] | [4] | [5] | [7]

NS(=O)(=O)O
inactive: [1] | [2] | [3] | [4] | [5] | [6] | [7]

OCC(CO)(CBr)CBr
inactive: [1] | [2] | [3] | [9] | [4] | [5] | [7]

Nc1ccn([C@@H]2O[C@H](CO)[C@@H](O)C2O)c(=O)n1 (stereo not given in full)
inactive: [1] | [2] | [9] | [4] | [5] | [6] | [7]

CC(C)(c1ccc(Oc2ccc(N)cc2)cc1)c1ccc(Oc2ccc(N)cc2)cc1
inactive: [1] | [2] | [3] | [4] | [5] | [6] | [7]

O=c1cc(-c2ccccc2)oc2ccc3ccccc3c12
inactive: [1] | [2] | [3] | [9] | [4] | [5] | [6] | [7]

O=CC(F)(F)C(F)(F)C(F)(F)C(F)F
inactive: [1] | [8] | [3] | [9] | [4] | [5] | [6] | [7]

O=C(c1ccccc1)c1ccccc1
inactive: [1] | [3] | [4] | [7]

Brc1cc(Br)c(Oc2c(Br)cc(Br)c(Br)c2Br)cc1Br
inactive: [1] | [8] | [3] | [4] | [5] | [7]

CCCCCCCCCCCCCCC
inactive: [1] | [9] | [4] | [5] | [6] | [7]

C=CC(=C)CC/C=C(\C)CCC=C(C)C
inactive: [1] | [8] | [3] | [9] | [4] | [5] | [6] | [7]

CCC(C)c1nccnc1OC (stereo not given)
inactive: [1] | [8] | [3] | [4] | [5] | [6] | [7]

CC=O
inactive: [1] | [4] | [5] | [6] | [7]

COCC1CCC(CO)CC1 (stereo not given)
inactive: [1] | [8] | [4] | [5] | [6] | [7]

CCCCCCCCC(C)=O
inactive: [1] | [4] | [5] | [7]

CN(C)CCOC(c1ccccc1)c1ccccc1
inactive: [1] | [8] | [4] | [7]
